Out of some 96,000 compounds screened, about 20,000 (21%) were called active. The list is a sample of the results. Unmarked numbers belong to inactive results.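 Rule for the calls: active = CYP2C19 inhibition above a set limit at 5 µM in the primary screen (cut at about 50% in these data); inactive = the rest.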

In the test the target is Cytochrome P450 2C19 (Homo sapiens) (UniProt P33261). Put plainly: blockers of cytochrome P450 2C19 activity – biochemical, luminescence, ADME assay, primary screen (AID 778).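 Note: plate controls were negative control wells for no effect and 2.5 mM tranylcypromine positive control for full effect.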 Conditions: CYP2C19 Supersomes, luciferin-H EGE luminescence, 30 min; at 5 µM; hits give high values.
Chain of Cytochrome P450 2C19 (Homo sapiens) (P33261 whole entry, looked up): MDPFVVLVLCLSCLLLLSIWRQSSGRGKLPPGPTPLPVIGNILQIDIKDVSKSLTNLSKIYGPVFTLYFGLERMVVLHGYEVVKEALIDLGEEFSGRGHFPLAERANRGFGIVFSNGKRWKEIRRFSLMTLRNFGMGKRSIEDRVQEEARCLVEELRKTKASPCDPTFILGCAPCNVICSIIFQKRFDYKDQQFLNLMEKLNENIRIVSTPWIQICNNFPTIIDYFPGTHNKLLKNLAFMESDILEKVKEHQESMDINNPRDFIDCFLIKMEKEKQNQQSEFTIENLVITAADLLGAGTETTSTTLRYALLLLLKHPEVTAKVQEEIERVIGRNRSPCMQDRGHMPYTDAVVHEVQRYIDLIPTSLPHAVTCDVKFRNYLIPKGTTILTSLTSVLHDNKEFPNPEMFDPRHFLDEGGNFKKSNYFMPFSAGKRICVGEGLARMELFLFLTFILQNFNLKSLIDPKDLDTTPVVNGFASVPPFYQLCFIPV
For `CC(C)c1nc(-c2ccccn2)no1`, the inhibition (as a rule, the relative decrease from the control value, in per cent) is -3.1%.

Regarding `CC(CN1CCOCC1)c1ccccc1` (centres undefined), the inhibition was 26.4%.

In the case of `Cc1cc(C)nc(N(C#N)CC(=O)Nc2ccccc2)n1`, the inhibition was -2.6%.

With `O=C(CSCc1ccccc1)N1CCc2ccccc21`, the inhibition is 51.6% (active).

As to `O=C(Nc1ccc2c(c1)OCCO2)c1ccc(Cl)c(S(=O)(=O)N2CCCCC2)c1`, the inhibition is 96.4% (active).

`CCc1ccccc1NC(=O)CSc1nnc([C@@H](NC(=O)OC(C)(C)C)C(C)CC)o1` (some centres undefined): the inhibition was 59.4% (active).

In the case of `COC(=O)c1ccc2c(c1)S(=O)(=O)NC(=NCCCN1CCOCC1)S2`, the inhibition was 6.8%.

`CCCCCOC(=O)NCCOC(=O)Nc1ccc(C(=O)OCC)cc1`: the inhibition was 4.4%.

`Cc1nc(Nc2ccc3c(c2)OCCO3)c2nnn(Cc3ccccc3Cl)c2n1`: the inhibition was 83.2% (active).

Take `Clc1ccc(CSc2nnc([C@@H]3CCCN3)o2)cc1`: the inhibition is 97.9% (active).

Take `COc1ccc(-c2nc(-c3ccccc3)no2)c(OC)c1`: the inhibition was 12.8%.

Regarding `COc1ccc2c(c1)C(C)=CC(C)(C)N2C(=O)CNCc1ccc2c(c1)OCO2`, the inhibition was 84.8% (active).

Regarding `Cc1cccc(C)c1N1CCN(S(=O)(=O)N2CCOCC2)CC1`, the inhibition was 22.7%.

Regarding `COc1cc(/C=N/Nc2nn3cnnc3c3ccccc23)cc(OC)c1OC`, the inhibition is 18.8%.

`CCc1nc2ccccc2n(CCOCCOCCn2c(=O)c(CC)nc3ccccc32)c1=O`: the inhibition is 24.1%.

Consider `Cc1cc(C)cc(NS(=O)(=O)c2ccc(Oc3ncc(C(F)(F)F)cc3Cl)cc2)c1`, for which the inhibition is 9.5%.

Turning to `Cc1nn(C)c(Oc2ccccc2)c1CCNS(=O)(=O)c1ccc(F)cc1`, the inhibition was 96.7% (active).

Take `Cc1noc(C)c1S(=O)(=O)N(CC(=O)NCc1ccc(Cl)cc1)c1ccc2c(c1)OCO2`: the inhibition was 72.8% (active).

As to `O=S(=O)(c1ccccc1)N(CC(O)CN1CCCCC1)c1ccccc1` (centres undefined), the inhibition was 17.7%.

Turning to `Cc1[nH]c2ccccc2c1C(=O)CSCC(=O)O`, the inhibition is 0.7%.

On to `CCc1nc(C)ccc1OCC(=O)N(CC)CC`, for which the inhibition was 0.2%.

For the molecule `COC(=O)c1ccccc1NC(=O)Cn1nc(C(F)(F)F)c2c1CCC2`, the inhibition is 36.4%.

With `CSc1cccc(NC(=O)CSc2ccccc2)c1`, the inhibition is 83.5% (active).

As for `OCCCN1c2ccccc2Nc2nnc(-c3ccccc3)cc21`, the inhibition is 39.5%.

In the case of `CC(=O)c1ccc(-n2nnnc2SCC(=O)N2CCN(C(=O)c3ccco3)CC2)cc1`, the inhibition is -3.8%.

In the case of `Cc1ccc(/C=N\n2c(-c3ccccc3)n[nH]c2=S)s1`, the inhibition was 4.8%.

In the case of `COc1ccc(OC)c(C(=O)c2ccc(C(=O)O)cc2)c1`, the inhibition is -2.7%.

In the case of `Fc1ccccc1C(c1nnnn1Cc1ccc2c(c1)OCO2)N1CCN(Cc2ccccc2)CC1` (centres undefined), the inhibition was 62.9% (active).

Turning to `COc1ccc(Cl)cc1C(=O)Nc1ccc(N(C)C(C)=O)cc1`, the inhibition is 25.6%.

As for `CCC(C)(C)n1nnnc1C(c1cccs1)N1CCN(c2nc3ccccc3s2)CC1` (centres undefined), the inhibition was 49.9%.

For the molecule `Cc1ccc2cc(CCNC(=O)c3c(-c4ccccc4Cl)noc3C)c(=O)[nH]c2c1`, the inhibition was 21%.

With `CCC(C)n1[nH]c(=O)c2c(C)cc(C)nc21` (centres undefined), the inhibition was 10.9%.

Take `CCCN(CCC)C(=O)C1c2ccccc2Oc2ccccc21`: the inhibition is 57.1% (active).

As to `CCC(C)(C)n1nnnc1C(c1ccccc1OC)N1CCSCC1` (centres undefined), the inhibition is 11.4%.

With `C=CCC(NCCCO)c1cccc(OC)c1OC` (centres undefined), the inhibition is -15.9%.

For the molecule `COc1ccc(-c2nnc(SCC(=O)c3cccs3)o2)c(OC)c1`, the inhibition was 14.1%.

With `O=C(NC1=NCCS1)[C@H](Cc1ccccc1)N1C(=O)c2ccccc2C1=O`, the inhibition was 57.5% (active).

As for `COC(=O)c1sccc1NC(=O)CCC1CCCC1`, the inhibition is -0.5%.

For `CCOC(=O)c1c(C)oc2ccc(OCC(=O)N(CC)CC)cc12`, the inhibition is 47.5%.

For `O=C(Nc1ccc(F)c(Cl)c1)C1CCN(S(=O)(=O)c2cccnc2)CC1`, the inhibition was 41.7%.

As to `Cc1nnc(OCC(=O)NCCC2=CCCCC2)c2ccccc12`, the inhibition is 55.2% (active).

Turning to `C=CCNC(=O)c1csc(-c2ccccc2)n1`, the inhibition is 67.4% (active).

Take `O=C1CCC(C(=O)Nc2ccc(OC(F)F)cc2)N1` (centres undefined): the inhibition was 0%.

Take `NC(=O)c1c(NC(=O)CSc2nnc(-c3ccco3)n2N)sc2c1CCCC2`: the inhibition was 33.7%.

Take `Cn1ncc2c(Nc3cccc4ccccc34)ncnc21`: the inhibition is 12.9%.

For `CCC1CCCCN1C(=O)Nc1cccc(NC(=O)N2CCCCC2CC)c1` (centres undefined), the inhibition was -10.7%.

Turning to `CC1(C)CC(=O)C(C=NCCC2=CCCCC2)=C(O)C1`, the inhibition was 9.5%.

Consider `Cc1ccc(C(=O)N/C(=C/C=C/c2ccccc2)C(=O)NCc2ccco2)cc1`, for which the inhibition is 50.8% (active).

Turning to `COC(=O)c1nc(NC(=O)c2ccccc2)n[nH]1`, the inhibition is 1.9%.

Turning to `O=C(c1ccc2c(c1)OCO2)N1CCN(C(=O)c2ccco2)CC1`, the inhibition is 17%.

Turning to `Cc1cccc(-n2cnc(C(=O)Nc3cccnc3)c2)n1`, the inhibition is 57% (active).

Take `CCOc1cccc(C(=O)Nc2cnn(Cc3ccccc3)c2)c1`: the inhibition is 8.6%.

As for `Cn1c(SCc2c(F)cccc2Cl)nnc1-c1cnccn1`, the inhibition was 25.9%.

Consider `CC1C/C(=N/NC(=O)c2cccs2)CC(C)(C)C1` (centres undefined), for which the inhibition was 41.9%.

As for `Cc1ccccc1-n1nnc2c(=O)oc3ccccc3c21`, the inhibition was 66.5% (active).

For `NC(=O)c1nsc(C(=O)N(CC(=O)NCc2ccc(F)cc2)Cc2ccco2)c1N`, the inhibition is 21.3%.

Regarding `Cc1cc(=O)[nH]c(SCc2cc(Cl)ccc2OC(F)F)n1`, the inhibition is 29%.

As for `CCOC(=O)C1CCN(c2ncnc3c2oc2ccc(Br)cc23)CC1`, the inhibition is 43.1%.

With `COc1ccc(CCN=C2SCC(=O)N2C)cc1OC`, the inhibition is 88.2% (active).

Take `Cc1nnc(NC(=O)Nc2ccc(Cl)c(Cl)c2)s1`: the inhibition was -9.1%.

Regarding `CCC(C)(NC(=O)c1ccccn1)C(=O)NC1CCCCC1` (centres undefined), the inhibition is 17.6%.

With `COc1cccc(-c2nnc(N(C)C(=O)c3ccno3)s2)c1`, the inhibition is 11.1%.

For the molecule `Cc1ccc(N2CCN(c3ccc(C)cc3)C2c2ccccn2)cc1`, the inhibition is 27.1%.

Regarding `Cc1cc(C(F)(F)F)c(C#N)c(SCC(=O)NC2CC2)n1`, the inhibition is 13.5%.

Turning to `CCN(CC)c1nc(-c2ccccc2)cc(C(F)(F)F)c1C#N`, the inhibition is 11.4%.

For `CC(=O)c1ccc(Cc2ncc(C(F)(F)F)cc2Cl)s1`, the inhibition was 16.5%.

On to `Cn1c(C(=O)NCCCN2CCN(c3cccc(Cl)c3)CC2)cc2c(=O)n(C)c3ccccc3c21`, for which the inhibition was 18%.

Regarding `CCOC(=O)c1c(-n2cnnn2)sc(C)c1C`, the inhibition is 7.5%.

Take `Cc1ccc(OCC(=O)Nc2ccc(-c3nnc(-c4ccco4)o3)cc2)cc1`: the inhibition was 44.4%.

`CCc1ccc(NC(=O)CS(=O)CC(=O)NCCCc2ccccc2)cc1` (centres undefined): the inhibition was 2.7%.

`CC1(C)C(=O)C2(CCCCC2)C(=O)OC1c1cccs1` (centres undefined): the inhibition is 15.1%.

`CC1CCCN(C(=O)Cn2c(=O)oc3ccccc32)C1` (centres undefined): the inhibition was 26.2%.

In the case of `O=C(NC1CCCCC1)c1cc([N+](=O)[O-])ccc1N1CCOCC1`, the inhibition was -1.9%.

Regarding `O=C1c2ccccc2C(Nc2ccc3c(c2)OCCO3)N1Cc1ccco1` (centres undefined), the inhibition is 72.9% (active).

Turning to `Cc1ccc(NC(=S)NC(NC(=O)Cc2cccc3ccccc23)C(Cl)(Cl)Cl)cc1` (centres undefined), the inhibition is 49.5%.

On to `O=C(CSc1nnc(-c2cccnc2)n1Cc1ccco1)c1ccc(Cl)cc1`, for which the inhibition was 27.8%.

`c1cnn(-c2cc(N3CCOCC3)ncn2)c1`: the inhibition was 5.4%.

For `O=c1ccn(Cc2ccccc2Cl)cc1`, the inhibition is -3%.

Turning to `Cn1c(-c2ccco2)nc2cc3ccccc3cc21`, the inhibition is 53.3% (active).

On to `CCc1nnc(NC(=O)CSc2nnc(-c3ccncc3)n2Cc2ccccc2)s1`, for which the inhibition was 41.3%.

`Cc1ccc(-c2cc(C(=O)N/N=C/C=C/c3ccco3)c3ccccc3n2)cc1C`: the inhibition is -4.3%.

As to `COc1ccc(C)cc1S(=O)(=O)NC1CCCCC1`, the inhibition is 15%.

On to `CCCCCCOc1ccc(OC(=O)c2cccnc2)cc1`, for which the inhibition was 20.8%.

Consider `Cc1ccc2oc(=O)c3cnn(CC(=O)N4CCN(c5ccccn5)CC4)c3c2c1`, for which the inhibition was 10.9%.

Regarding `Cc1ccc(C2(c3ccc(C)cc3)NC(=O)N(Cc3c(C)noc3C)C2=O)cc1`, the inhibition is 14.6%.

Consider `COc1ccc(OCC(=O)OCC(=O)Nc2ccc(S(=O)(=O)N3CCCCC3)cc2)cc1`, for which the inhibition is 21.1%.

Regarding `CC(C)C(=O)Nc1cccc(NC(=S)NC(=O)C(c2ccccc2)c2ccccc2)c1`, the inhibition was 18.9%.

For the molecule `C/C(=N\O)C1(C)N(O)C(C)(C)C(c2ccc(Br)cc2)=[N+]1[O-]` (centres undefined), the inhibition is -15.7%.

Turning to `O=c1[nH]nc(CSCc2ccccc2Cl)[nH]1`, the inhibition was 1.4%.

For the molecule `O=c1cc(Cn2nnc(-c3ccc(Cl)cc3)n2)nc2sccn12`, the inhibition was 65.5% (active).

For `O=C(NCc1ccco1)c1ccc(CS(=O)(=O)Cc2ccc(F)cc2)o1`, the inhibition is 42.4%.

As to `Cc1nn(-c2cc(Cl)ccc2N)c(=O)c2ccccc12`, the inhibition was 8.7%.

Turning to `CCOC(=O)c1c(CN2CCOCC2)n(-c2ccccc2)c2ccc(O)cc12`, the inhibition is 31.8%.

As for `CCc1ccc2nc3sc(C(=O)Nc4nnc(CC)s4)c(N)c3cc2c1`, the inhibition is 39.6%.

Take `O=C(NCc1ccco1)c1nc(-c2ccccc2)n(-c2ccccc2)n1`: the inhibition was 25.6%.

Regarding `Cc1cc(C)nc(NC2=NCC(=O)N2c2ccc(Cl)cc2)n1`, the inhibition was 4.3%.

Consider `CC(c1ccccn1)N(CCN(C)C)C(=S)Nc1ccccc1F` (centres undefined), for which the inhibition was 13.7%.

As for `COC(=O)C1C(=O)c2c([nH]c(C(=O)OCCSC)c2C)CC1C` (centres undefined), the inhibition was 10.1%.

In the case of `COc1ccc(-c2nn(-c3ccccc3)cc2C(=O)Nc2nc(CC(C)=O)ns2)cc1`, the inhibition was -1%.

Turning to `Cc1ccc(NC(=O)CSc2nnc(-c3cnccn3)n2Cc2ccco2)cc1C`, the inhibition was 5.5%.

On to `COc1ccc2c(c1OC)C(=O)c1ccccc1C2=O`, for which the inhibition was 17%.

For the molecule `CCOc1ccc2[nH]c(=O)c(C(c3nnnn3CCOC)N3CCOCC3)cc2c1` (centres undefined), the inhibition was 11.5%.

As to `Cc1ccc(S(=O)(=O)NCC(C)NS(C)(=O)=O)cc1` (centres undefined), the inhibition was 16.9%.

As to `COCCn1c(CN2CCC(Cc3ccccc3)CC2)nc2c1c(=O)n(C)c(=O)n2C`, the inhibition is 49.4%.
